UGM FP inh = M. tuberculosis UGM enzyme inhibitors, primary screen, biochemical, fluorescence polarization, single point; UDP-galactopyranose mutase (Mycobacterium tuberculosis (strain ATCC 25618 / H37Rv)), …; purified UGM, fluorescence polarization probe displacement; inhibition, % at 10 µM; 320,000 tested, 0.06% active; AID 504406, 2011; in the data active = inhibition above about 10%, passing the limit was not always enough
Target sequence (P9WIQ1 whole entry, looked up): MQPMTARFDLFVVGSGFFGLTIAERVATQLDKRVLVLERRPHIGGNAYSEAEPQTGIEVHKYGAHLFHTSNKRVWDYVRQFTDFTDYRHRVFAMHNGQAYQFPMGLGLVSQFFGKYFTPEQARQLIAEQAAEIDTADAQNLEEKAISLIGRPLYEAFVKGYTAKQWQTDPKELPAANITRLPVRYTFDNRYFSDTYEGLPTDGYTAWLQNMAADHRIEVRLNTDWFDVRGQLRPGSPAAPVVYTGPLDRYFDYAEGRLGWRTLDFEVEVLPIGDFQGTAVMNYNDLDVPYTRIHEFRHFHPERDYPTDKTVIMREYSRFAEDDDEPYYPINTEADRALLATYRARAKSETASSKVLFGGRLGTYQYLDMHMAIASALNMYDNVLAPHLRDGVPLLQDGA
FadD28 FP inh = inhibitors of FadD28 bisubstrate probe binding, primary screen, biochemical, fluorescence polarization, single point. 360,000 tested, 0.22% active. inhibition, % at 12.5 µM. AID 588549, 2011; in the data active = inhibition above about 8.5%, passing the limit was not always enough
BioA inh-1 = M. tuberculosis BioA enzyme inhibitors, primary screen, biochemical, plate reader, single point, HTS | 7,8-diaminopelargonic acid synthase BioA (Mycobacterium tuberculosis) | purified M. tuberculosis BioA enzyme | inhibition, % at 9.99 µM | 360,000 tested, 0.096% active; in the data active = inhibition above about 40%
Yp Topo-I inh = Yersinia pestis topoisomerase I inhibitors, primary screen, biochemical, cleavage product accumulation, plate reader, single point; DNA topoisomerase I (Yersinia pestis CO92); Y. pestis Topo-I cleavage product accumulation; activity, % at 10 µM; 360,000 tested, 0.064% active; AID 504884, 2011; in the data active = activity above about 50%, passing the limit was not always enough
RecA splice inh = Mtb RecA intein splicing inhibitors, primary screen, biochemical, fluorescence, HTS; 290,000 tested, 0.75% active; cell-free RecA intein splicing; inhibition, % (test concentration not listed); AID 2221, 2009; in the data active = inhibition above about 30%;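 note: 0% = vehicle wells and 100% = reference inhibitor control wells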
Rv3671c protease = Rv3671c serine protease inhibitors, primary screen, biochemical, fluorescence polarization, M. tuberculosis H37Rv; P9WHR9; inhibition, % at 5.96 µM; 320,000 tested, 0.048% active; in the data active = inhibition above about 38%;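 note: extracellular domain of Rv3671c used as enzyme; 0% = enzyme with DMSO and 100% = no enzyme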
BioA inh-2 = Mtb BioA enzyme inhibitors, dose response, biochemical, plate reader, cherry-pick samples, set 03. purified BioA enzyme. max activity, %. AID 651679, 2012. shares compounds with BioA inh-1. 310 tested, under 10 active;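 note: top concentration of the dilution series was 10 µM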
HepG2 tox 2 = cytotoxicity in HepG2 cells, dose response, cytotoxicity control, cell-based, plate reader, cherry-pick, two tests. max activity, %. shares compounds with BioA inh-1. 310 tested, under 10 active
3T3 cytotox 5 = cytotoxicity in NIH3T3 fibroblasts, dose response, cytotoxicity control, cell-based, plate reader, cherry-pick, two tests; AID 651900, 2012; shares compounds with BioA inh-1; activity change, negative = cytotoxicity, % at 26 µM; 310 tested, under 10 active
The depositor's hits bear a star; i = inactive; ? = inconclusive; · = not tested or not shown; [ ] = dose if it differs, or a comment. The list is not random: actives were taken first. Their share in the collection is about 0.82%. Unless noted, the rule behind the calls is not given here.

SMILES | UGM FP inh | FadD28 FP inh | BioA inh-1 | Yp Topo-I inh | RecA splice inh | Rv3671c protease | BioA inh-2 | HepG2 tox 2 | 3T3 cytotox 5
Cc1cc(C(=O)NC2CC(C)(C)Cc3c2cnn3-c2cccc(F)c2)n(C)n1 (centres undefined) | 1.4 | -1.7 | 19.6 | 15.3 | 2.1 | -4.1 | · | · | ·
Cc1noc(C)c1S(=O)(=O)Nc1ccc2c(c1)C(=O)N([C@H](C)CO)C[C@@H](C)[C@H](CN(C)C(=O)CCCN(C)C)OCCCC[C@@H](C)O2 | · | · | -0.1 | · | · | · | · | · | ·
COc1cc(-c2nc3ccccc3nc2-c2ccc(O)c(OC)c2)ccc1O | -1.0 | -1.9 | 51.0* | 6.8 | 1.2 | -0.7 | -5.8 | 12.1 | 2.0
CC(Oc1ccc2c(-c3ccccc3)cc(=O)oc2c1)C(=O)NCc1ccccn1 (centres undefined) | -0.1 | -1.7 | 42.3* | 12.4 | · | 0.9 | -5.8 | 6.4 | -10.0
O=C(NCc1ccco1)c1sc(=S)n2c1[nH]c(=O)c1ccccc12 | -0.7 | ? | 1.5 | -5.2 | -42.2 | 2.7 | · | · | ·
O=C(C[C@@H]1C[C@H]2c3cc(NC(=O)c4cccnc4)ccc3O[C@H]2[C@@H](CO)O1)NCc1cc(F)ccc1F | · | · | 41.2* | · | · | · | 5.7 | i | 1.3[23.5 µM]
CN(C)C(=O)C[C@@H]1C[C@@H]2c3cc(NC(=O)c4cccnc4)ccc3O[C@@H]2[C@@H](CO)O1 | · | · | 47.7* | · | · | · | -7.5 | i | -0.5
O=[N+]([O-])c1ccc(C[n+]2c(-c3ccccc3)cc(-c3ccccc3)cc2-c2ccccc2)cc1 | -2.1 | -1.6 | 58.6* | 11.6 | 5.0 | 1.9 | -4.1 | -9.1 | 0.1
C[C@@H]1CCCCO[C@@H](CN(C)C(=O)NC2CCCCC2)[C@@H](C)CN([C@@H](C)CO)C(=O)c2cc(NC(=O)Nc3ccccc3)ccc2O1 | · | · | 8.4 | · | · | · | · | · | ·
COc1ccc(NC(=O)Nc2ccc3c(c2)C(=O)N([C@H](C)CO)C[C@H](C)[C@@H](CN(C)C(=O)CCCN(C)C)OCCCC[C@H](C)O3)cc1 | · | · | -3.2 | · | · | · | · | · | ·
CCOc1ccc(CN(C)C(=O)CCNC(=O)c2ccco2)cc1 | -2.7 | 1.4 | -3.6 | -10.5 | · | -4.8 | · | · | ·
S=C(NCc1ccccc1)NCc1cccc(Cl)c1 | -0.1 | -2.7 | 1.5 | 5.2 | 6.5 | · | · | · | ·
Nc1cc(C(=O)O)ccc1Nc1ccccc1 | 0.5 | 3.5 | 75.0* | 15.9 | 4.0 | -19.1 | -9.4 | -6.8 | -6.3
C[C@@H]1CN([C@H](C)CO)C(=O)Cc2cc(NC(=O)Cn3cnnn3)ccc2O[C@H]1CN(C)Cc1ccc2c(c1)OCO2 | · | · | 62.6* | · | · | · | -6.7 | i | 6.7[23.5 µM]
Cc1ccc(OCc2nnc(SCC(=O)N3CCc4ccccc43)n2C)cc1 | 0.7 | -1.7 | -2.5 | 2.3 | 1.3 | -11.3 | · | · | ·
C[C@@H]1CN([C@H](C)CO)S(=O)(=O)c2ccc(-c3ccccc3)cc2O[C@H]1CN(C)C(=O)Cc1ccccc1 | · | · | 5.3 | · | · | · | · | · | ·
Cc1cc(C)n2nc(C(=O)Nc3cccnc3)nc2n1 | 1.9 | -2.6 | 65.4* | -1.9 | -5.7 | 0.2 | -7.3 | -11.8 | 3.3
CC(=O)Oc1ccc(-n2c(=O)c3ccccc3c3ccccc3c2=O)cc1 | -0.4 | -0.9 | · | -2.2 | 2.9 | -6.2 | · | · | ·
CCOC(=O)N1CCN(c2nc(-c3ccc(Cl)cc3)cs2)CC1 | -1.5 | -2.5 | · | 9.4 | 3.5 | -6.1 | · | · | ·
O=C(CSc1ccccc1)OCC(=O)N1CCN(C(=O)c2ccco2)CC1 | -0.7 | 0.5 | · | 11.8 | · | -4.5 | · | · | ·
C/C=C/c1ccc2c(c1)O[C@@H](CN(C)C(=O)Nc1ccc(OC)cc1)[C@@H](C)CN([C@@H](C)CO)S2(=O)=O | · | · | 41.0* | · | · | · | 9.3 | i | 3.1
COc1cccc(NC(=O)Nc2ccc3c(c2)C(=O)N(C)[C@H]2CC[C@@H](CC(=O)O)O[C@H]2CO3)c1 | · | · | -0.5 | · | · | · | · | · | ·
COc1cc(-c2[nH]nc3c2C(c2ccoc2)C(C#N)=C(N)O3)cc(OC)c1OC (centres undefined) | -1.8 | -0.8 | -1.2 | 1.1 | · | -11.9 | · | · | ·
O=C(Nc1ccc2c(c1)[C@H]1C[C@@H](CC(=O)N3CCc4ccccc4C3)O[C@@H](CO)[C@H]1O2)c1cccnc1 | · | · | 42.5* | · | · | · | -6.0 | i | -4.8
C/C=C/c1ccc2c(c1)O[C@@H](CN(C)C(=O)Nc1ccc(OC)cc1)[C@@H](C)CN([C@H](C)CO)S2(=O)=O | · | · | 16.6 | · | · | · | · | · | ·
C[C@@H]1CN([C@@H](C)CO)C(=O)Cc2cc(NC(=O)Cn3cnnn3)ccc2O[C@H]1CN(C)Cc1ccc2c(c1)OCO2 | · | · | 55.6* | · | · | · | -5.8 | i | -4.8
Cc1ccc(NCc2nnc(SCC(=O)N3CCc4ccccc43)n2C)cc1 | -0.5 | 0.4 | 46.7* | 18.5 | -1.2 | 0.2 | -9.0 | 12.4 | -9.5
C/C=C/c1ccc2c(c1)O[C@@H](CN(C)C(=O)Nc1ccccc1)[C@H](C)CN([C@H](C)CO)S2(=O)=O | · | · | 41.7* | · | · | · | -4.8 | i | 3.5
